Screening results as filed in PubChem.
Rows were chosen to be rich in hits. Some 4.1% of all compounds tested hit in one or more screens of this group.
AMA1 RON2 block = disrupts binding of P. falciparum AMA1 to RON2. 360,000 compounds, 0.2% hits. Potency, µM (series often up to 58.2 µM), usual class: inhibitors. AlphaScreen AMA1-biotinylated RON2 peptide binding; further: nearly all actives have a fitted effect of over 45% in size
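AMA1 (3D7) with his tag at 25 nM final met compounds first, then biotinylated RON2 peptide at 25 nM; detection used donor plus acceptor beads, 10 µg/mL apiece, read by AlphaScreen after 30 min at room temperature.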
AmpC no deterg = blocks E. coli AmpC beta-lactamase in detergent-free assay; P00811; AmpC nitrocefin hydrolysis, absorbance 480 nm, 0.0001% Triton; Potency, µM (highest dose often 57.1 µM), most hits filed as inhibitors; 330,000 compounds, 0.52% hits; AID 485341; further: nearly all actives have a fitted effect of over 20% in size
Target sequence (P00811 whole entry, looked up): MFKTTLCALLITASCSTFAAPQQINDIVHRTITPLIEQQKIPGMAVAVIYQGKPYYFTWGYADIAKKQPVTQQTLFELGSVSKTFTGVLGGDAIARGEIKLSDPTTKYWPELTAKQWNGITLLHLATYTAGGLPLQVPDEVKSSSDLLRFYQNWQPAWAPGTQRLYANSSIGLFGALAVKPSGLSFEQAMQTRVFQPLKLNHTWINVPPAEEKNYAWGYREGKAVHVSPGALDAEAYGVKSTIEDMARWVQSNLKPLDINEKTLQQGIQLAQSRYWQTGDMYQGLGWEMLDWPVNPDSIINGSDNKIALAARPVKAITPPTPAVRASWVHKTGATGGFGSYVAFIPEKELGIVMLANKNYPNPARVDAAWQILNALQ
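20 mM phosphate pH 7.0 + 0.01% (detergent screen) or 0.0001% Triton X-100; 5.3 nM AmpC reagent; cpd preinc 15 min RT; nitrocefin (800 uM stock) to start; A480 q20 s × 4 min; Activity was normalised to no-enzyme and no-compound control wells.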
AmpC detergent = inhibitors of E. coli AmpC beta-lactamase with detergent; P00811; AmpC hydrolysis of nitrocefin, absorbance 480 nm, 0.01% Triton; Potency, µM (top dose mostly 114 µM), actives largely listed as inhibitors; 370,000 compounds, 0.041% hits; AID 485294; further: nearly all actives have a fitted effect of over 25% in size
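20 mM phosphate pH 7.0 + 0.01% (detergent screen) or 0.0001% Triton X-100; 5.3 nM AmpC reagent; cpd preinc 15 min RT; nitrocefin (800 uM stock) to start; A480 q20 s × 4 min; Activity was normalised to no-enzyme and no-compound control wells.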
FMDV antiviral = foot and mouth disease virus antiviral activity | FMDV antiviral cell-based qHTS | Potency, µM (top dose mostly 57.9 µM), usual class: inhibitors | 410,000 compounds, 1.2% hits; calls by dose curve; tested in HEK293T cells; further: read-out not given here; nearly all actives have a fitted effect of over 45% in size
Sm TGR inh = S. mansoni TGR enzyme inhibition. 360,000 compounds, 3% hits. Potency, µM (doses to about 114 µM), usual class: inhibitors. AID 485364. purified TGR, DTNB reduction, TNB absorbance 405 nm; further: nearly all actives have a fitted effect of over 60% in size
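TGR 20 nM + NADPH 100 uM (dispensed conc.), cpd preinc 15 min RT; start with NADPH (500 uM addition) then DTNB (15 mM addition). Kinetic TNB absorbance, 405 nm filter. Four-parameter Hill fit across titration.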
Of the large screens only hits and unclear results are named; the others gave an inactive call. Unless noted, the call rests on the fitted dose curve; in most records, active means well fitted curve in the direction sought with a large enough effect; inconclusive means small, poorly fitted or top-dose-only effect, or another doubt; inactive means no such curve, though single readings can be large; an effect the other way counts as inactive or inconclusive.

CCCCn1c(NCc2ccc3c(c2)OCO3)nc2ccccc21	AmpC detergent inconclusive
COc1ccc(-c2nc(CS(=O)CC(=O)NC3CCC(C)CC3)c(C)o2)cc1OC (centres undefined)	Sm TGR inh 35.5µM
COc1ccccc1N1CCN(c2nc(CNC(=O)c3ccccc3F)nc3ccccc23)CC1	none (no result: AMA1 RON2 block, AmpC no deterg, AmpC detergent, Sm TGR inh)
c1ccc(C2Nc3ccccc3-c3nc4ccccc4n32)cc1 (centres undefined)	none
CCOC(=O)c1n[nH]n2c1nc(=S)c1ccccc12	Sm TGR inh 11.2µM
NC1(C#Cc2ccc3oc(=O)c(-n4cc(C5(O)CCCCC5)nn4)cc3c2)CCCCC1	none (no result: AmpC detergent, Sm TGR inh)
CCCCCCCCCCCCCCC(C(=O)O)C(O)(CC(=O)OC)C(=O)O (centres undefined)	none (no result: AMA1 RON2 block, AmpC no deterg, AmpC detergent, Sm TGR inh)
Cc1cnc(C)c(-c2ccc3c(c2)CC(CNC(=O)Cc2c(C)[nH]c4ccccc24)O3)n1 (centres undefined)	none (no result: AMA1 RON2 block, AmpC no deterg, AmpC detergent, Sm TGR inh)
CCS(=O)(=O)c1ncc(Cl)c(C(=O)NCc2ccccc2)n1	FMDV antiviral inconclusive, Sm TGR inh 32µM (no result: AMA1 RON2 block, AmpC no deterg)
Cc1cc(C)nc(SCc2ccc(C(=O)N/N=C/c3ccco3)cc2)n1	Sm TGR inh 31.6µM
CCOc1ccc(N2C(=O)S/C(=C\c3ccc(O)c(OC)c3)C2=O)cc1	none
Cc1ccc(-n2nc(C(=O)NCc3ccc(F)cc3Cl)c3c4ccccc4n(C)c3c2=O)cc1	FMDV antiviral inconclusive (no result: AMA1 RON2 block, AmpC no deterg)
O=c1c(-c2c(O)cc(O)c3c(=O)cc(-c4ccc(O)cc4)oc23)c(-c2ccc(O)cc2)oc2cc(O)cc(O)c12	AmpC no deterg 20µM
O=C(Nc1ccc(F)cc1)c1cccc(N2C(=O)C3C4CCC(C4)C3C2=O)c1 (centres undefined)	none
COC(=O)N1C(=O)[C@@](CC(C)C)(c2ccccc2)N1C(=O)OC	Sm TGR inh 3.5µM (no result: AMA1 RON2 block, FMDV antiviral)
COCCCNc1oc(COc2ccc(Cl)cc2Cl)nc1C#N	Sm TGR inh 20µM
COc1ccc(C2NC(Cc3ccccc3)(C(=O)O)C3C(=O)N(c4ccccc4OC)C(=O)C23)cc1 (centres undefined)	Sm TGR inh 22.4µM
Cc1ccc(OCC(=O)N/N=C/C=C/c2ccco2)cc1C	AmpC detergent inconclusive, Sm TGR inh 50µM
Cc1noc(/C=C/c2ccccc2F)c1S(=O)(=O)N1CCC(C(=O)NCC(C)c2ccccc2)CC1 (centres undefined)	AmpC detergent inconclusive (no result: AMA1 RON2 block, AmpC no deterg)
CCN(C(=O)C(C)N1C(=O)/C(=C/c2ccco2)SC1=S)C1CCS(=O)(=O)C1 (centres undefined)	Sm TGR inh 40µM
COc1ccccc1CNS(=O)(=O)c1cc(C(=O)Nc2cccc(C(F)(F)F)c2)ccc1F	none (no result: AMA1 RON2 block, AmpC no deterg)
O=C(NCC1Cc2cc(F)cc(-c3cnccn3)c2O1)c1cccc(-c2ccccc2F)c1 (centres undefined)	none (no result: AMA1 RON2 block, AmpC no deterg, AmpC detergent, Sm TGR inh)
Cc1ccc(NC(=O)c2ccc(Nc3c([N+](=O)[O-])cc([N+](=O)[O-])cc3[N+](=O)[O-])cc2)cc1	AmpC detergent inconclusive, FMDV antiviral 12.6µM
O=C(Nc1cc(F)ccc1F)N1CCN(c2ccnc3cc(Cl)ccc23)CC1	FMDV antiviral 32µM
CCOC(=O)C1=C(c2ccccc2)N=c2s/c(=C\c3ccc(O)cc3)c(=O)n2C1c1cccs1 (centres undefined)	AMA1 RON2 block inconclusive, FMDV antiviral 25µM
Clc1ccc(/C=C/c2nc3ccccc3[nH]2)cc1	AmpC detergent inconclusive, Sm TGR inh 25µM
COc1ccc(CNC(=O)CCCOc2cc(=O)n(C)c3ccccc23)cc1	none
O=C(NCc1cccc(F)c1)c1cccc(NC(=O)c2nsc3ccccc23)c1	none (no result: AMA1 RON2 block, AmpC no deterg)
COc1cc(C=C2CCCC(=Cc3ccc(OCC4CO4)c(OC)c3)C2=O)ccc1OCC1CO1 (centres undefined)	FMDV antiviral 11.2µM (no result: AmpC no deterg, AmpC detergent, Sm TGR inh)
CO[C@H]1[C@H](NC(=O)c2ccsc2)c2ccccc2C12CCN(Cc1cc(Cl)ccc1O)CC2	none (no result: AMA1 RON2 block, AmpC no deterg, AmpC detergent, Sm TGR inh)
CCCN1CCCc2cc(CN)ccc21	AMA1 RON2 block inconclusive, AmpC detergent inconclusive, FMDV antiviral inconclusive, Sm TGR inh 14µM
CN1C/C(=C/c2ccncc2)C(=O)/C(=C/c2ccncc2)C1	Sm TGR inh inconclusive
CCOc1ccccc1CNC(=O)CN1C(=O)CCn2nc(-c3cn(C)c4ccccc34)cc21	none (no result: AMA1 RON2 block, AmpC no deterg)
O=C(O)Cc1c(-c2ccccc2)c2cc(Br)ccc2[nH]c1=O	none
CCOc1cc(/C=C2\CCC/C(=C\c3cc(Cl)c(O)c(OCC)c3)C2=O)cc(Cl)c1O	AmpC detergent inconclusive, FMDV antiviral 15.8µM
O=C(CN1CCCC1)Nc1ccc(NC(=O)Nc2ccccc2Cl)cc1	AmpC no deterg 16µM, AmpC detergent inconclusive
C#CCOCCOCCOCCNc1nc(N2CCN(C(=O)CCCCCCCCCCNC(=O)Cn3cc(CCCCCN)nn3)CC2)nc(N2CCN(C(=O)CCCCCCCCCCNC(=O)[C@@H](CCC(=O)O)n3cc(CCCCCN)nn3)CC2)n1	Sm TGR inh 50.1µM
O=C(CSc1nc(-c2ccccc2)c2ccccc2n1)Nc1ccc(F)cc1	none (no result: AMA1 RON2 block, AmpC no deterg)
CCOc1ccc(C(C)=O)cc1CSc1nnc(-c2cccs2)n1CC1CCCO1 (centres undefined)	Sm TGR inh 20µM
CC(=O)N1CCc2cc(Br)cc(S(=O)(=O)CCC(=O)Nc3ccc(C)cc3Cl)c21	none (no result: AMA1 RON2 block, AmpC no deterg)
CC(C)c1ccc(/C=C/C(=O)NC(=S)Nc2ccc(CN3CCOCC3)cc2)cc1	FMDV antiviral 20µM
COC(=O)c1ccc(NC(=O)c2ccc(CN3CCOCC3)cc2)cc1	FMDV antiviral 22.4µM
COc1ccc2c(CNC3CCC(C)CC3)c(C(=O)O)n(Cc3ccccc3)c2c1 (centres undefined)	none (no result: AMA1 RON2 block, AmpC no deterg)
O=C(NC1CCCC1)c1ccc(CS(=O)(=O)Cc2ccccc2Cl)o1	none
Cc1cc(C)cc(C(=O)NCc2nc(-c3cccc(NC(=O)c4ccccn4)c3)oc2C)c1	none (no result: AMA1 RON2 block, AmpC no deterg, AmpC detergent, Sm TGR inh)
COc1ccc(CN(C)CC2CCCN(CCc3ccc(F)cc3)C2)cc1OC (centres undefined)	none
CCOC(=O)c1cccc(NC(=O)COc2nsnc2N2CCOCC2)c1	FMDV antiviral 25µM
CN(C(=O)CC1C(=O)NCCN1Cc1cccc(F)c1F)C1CCOCC1 (centres undefined)	Sm TGR inh inconclusive
O=C(NCCc1ccccc1)c1ccc2c(c1)OCCO2	FMDV antiviral 1.8µM
COc1ccc(/C(C)=N/Nc2ccccc2Cl)c(O)c1	Sm TGR inh 14.1µM
CN(C)c1ccc(/C=N/NC(=O)C[n+]2ccccc2)cc1	FMDV antiviral 2.8µM (no result: AmpC no deterg, AmpC detergent, Sm TGR inh)
Cc1ccnc(NC(=O)c2ccc(OCC3CCCO3)cc2)c1 (centres undefined)	AmpC detergent inconclusive, FMDV antiviral 16µM
Cc1nc(N2N=C(c3ccc(Cl)cc3)CC2c2ccco2)sc1C(=O)N(C)C (centres undefined)	Sm TGR inh inconclusive
CCOC(=O)CNc1ccc2c(c1)OCO2	AmpC detergent inconclusive, Sm TGR inh 50µM
COc1ccc(CN2CCN(C(=O)c3cc(OC)c(OC)c(OC)c3)CC2)cc1OC	none
OCCN1CCN(CCCN2c3ccccc3Sc3ccc(C(F)(F)F)cc32)CC1	FMDV antiviral inconclusive
